From article PMC7862700, “An all-to-all approach to the identification of sequence-specific readers for epigenetic DNA modifications on cytosine”

How the values were obtained:
Assay in all cases: DAPPL (digital affinity profiling via proximity ligation, sequencing); 10 mM Tris-HCl pH 7.5, 50 mM NaCl, 1 mM DTT, 4% glycerol, room temperature, 30 min; GST-TFs on glutathione beads, 16-mer random dsDNA library, 0.1% formaldehyde crosslink after washing; high values mean tight binding
Settings in all cases: protein: recombinant; tags: N-terminal GST; dsDNA, one strand shown
ELK1 = target: T1, ELK1 (Homo sapiens, UniProt P19419 1-428)
T1 sequence: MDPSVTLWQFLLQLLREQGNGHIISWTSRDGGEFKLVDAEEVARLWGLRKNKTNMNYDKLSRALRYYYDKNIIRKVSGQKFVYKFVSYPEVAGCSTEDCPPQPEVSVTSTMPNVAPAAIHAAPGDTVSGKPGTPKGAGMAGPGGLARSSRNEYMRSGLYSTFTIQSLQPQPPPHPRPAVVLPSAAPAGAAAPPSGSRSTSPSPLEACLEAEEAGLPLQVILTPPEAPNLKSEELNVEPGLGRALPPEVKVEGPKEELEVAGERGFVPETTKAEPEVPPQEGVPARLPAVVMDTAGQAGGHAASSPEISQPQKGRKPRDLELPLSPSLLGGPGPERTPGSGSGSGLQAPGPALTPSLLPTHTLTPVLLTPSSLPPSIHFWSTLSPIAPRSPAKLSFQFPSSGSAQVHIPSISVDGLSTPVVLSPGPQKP
How it was run: (§1)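 A tag-only sample was pooled with DNA-barcoded human transcription factors that had been expressed in yeast as GST fusions and captured on glutathione beads. The pools were incubated for 30 min at room temperature with 200 nmole of a random double-stranded 16-mer DNA library in Tris/NaCl/DTT/glycerol buffer, then washed, crosslinked with 0.1% formaldehyde, proximity-ligated (BsaI/T4 ligase, 1 h, 37 °C), PCR-amplified and sequenced on an Illumina NextSeq500. Binding signal is each hexamer's read frequency for a factor divided by its frequency for the tag-only sample.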

GABPA = target: T2, GABPA (Homo sapiens, UniProt Q06546 1-454)
T2 sequence: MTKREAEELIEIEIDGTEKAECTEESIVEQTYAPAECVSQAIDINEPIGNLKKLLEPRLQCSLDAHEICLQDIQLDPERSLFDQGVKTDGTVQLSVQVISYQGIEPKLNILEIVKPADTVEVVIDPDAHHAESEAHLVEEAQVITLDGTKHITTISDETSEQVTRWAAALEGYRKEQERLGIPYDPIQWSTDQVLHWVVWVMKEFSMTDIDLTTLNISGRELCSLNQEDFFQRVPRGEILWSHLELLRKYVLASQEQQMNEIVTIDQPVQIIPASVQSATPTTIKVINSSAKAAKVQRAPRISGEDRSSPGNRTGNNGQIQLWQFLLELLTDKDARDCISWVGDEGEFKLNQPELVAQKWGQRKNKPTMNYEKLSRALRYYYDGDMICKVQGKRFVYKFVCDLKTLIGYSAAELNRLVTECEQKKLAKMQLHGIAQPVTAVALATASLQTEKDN
How it was run: as §1

ELF1 = ELF1 (Homo sapiens, UniProt P32519 1-619)
Chain of ELF1 (P32519 whole entry): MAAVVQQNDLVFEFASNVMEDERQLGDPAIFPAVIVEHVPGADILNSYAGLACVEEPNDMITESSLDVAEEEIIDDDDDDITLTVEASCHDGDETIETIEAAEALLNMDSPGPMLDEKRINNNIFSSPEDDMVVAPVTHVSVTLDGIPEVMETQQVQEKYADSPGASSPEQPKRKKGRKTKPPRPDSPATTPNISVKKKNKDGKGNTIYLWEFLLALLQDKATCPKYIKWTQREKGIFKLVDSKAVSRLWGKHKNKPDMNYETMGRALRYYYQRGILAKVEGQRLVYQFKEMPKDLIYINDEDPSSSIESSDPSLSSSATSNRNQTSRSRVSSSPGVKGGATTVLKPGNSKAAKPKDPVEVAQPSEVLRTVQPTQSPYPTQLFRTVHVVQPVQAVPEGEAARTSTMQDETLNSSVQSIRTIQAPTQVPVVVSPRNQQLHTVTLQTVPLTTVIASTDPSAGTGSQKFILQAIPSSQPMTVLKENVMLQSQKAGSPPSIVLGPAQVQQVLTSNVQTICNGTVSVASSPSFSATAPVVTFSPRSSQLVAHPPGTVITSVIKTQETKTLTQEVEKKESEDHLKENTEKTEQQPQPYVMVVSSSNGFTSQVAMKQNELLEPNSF
How it was run: as §1

ELK3 = target: T3, ELK3 (Homo sapiens, UniProt P41970 1-407)
T3 sequence: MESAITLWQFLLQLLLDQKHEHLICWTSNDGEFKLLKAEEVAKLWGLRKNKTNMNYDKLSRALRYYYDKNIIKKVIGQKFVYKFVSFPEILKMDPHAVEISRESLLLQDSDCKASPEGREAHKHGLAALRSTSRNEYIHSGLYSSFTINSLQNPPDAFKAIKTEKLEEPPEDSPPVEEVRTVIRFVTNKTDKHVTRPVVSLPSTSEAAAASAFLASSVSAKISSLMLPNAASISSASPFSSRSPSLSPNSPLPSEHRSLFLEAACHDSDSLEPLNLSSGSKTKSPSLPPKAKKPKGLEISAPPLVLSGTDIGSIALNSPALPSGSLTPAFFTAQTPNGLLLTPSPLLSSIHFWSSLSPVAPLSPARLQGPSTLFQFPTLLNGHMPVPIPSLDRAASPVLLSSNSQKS
How it was run: as §1

FEV = target: T4, FEV (Homo sapiens, UniProt Q99581 1-238)
T4 sequence: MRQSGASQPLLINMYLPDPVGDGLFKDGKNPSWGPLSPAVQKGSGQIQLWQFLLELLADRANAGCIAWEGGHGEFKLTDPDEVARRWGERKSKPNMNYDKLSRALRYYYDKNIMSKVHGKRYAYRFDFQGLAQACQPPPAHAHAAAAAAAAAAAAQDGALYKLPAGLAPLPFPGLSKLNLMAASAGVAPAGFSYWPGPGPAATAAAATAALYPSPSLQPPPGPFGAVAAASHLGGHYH
How it was run: as §1

ELF4 = ELF4 (Homo sapiens, UniProt Q99607 1-663)
Chain of ELF4 (Q99607 whole entry): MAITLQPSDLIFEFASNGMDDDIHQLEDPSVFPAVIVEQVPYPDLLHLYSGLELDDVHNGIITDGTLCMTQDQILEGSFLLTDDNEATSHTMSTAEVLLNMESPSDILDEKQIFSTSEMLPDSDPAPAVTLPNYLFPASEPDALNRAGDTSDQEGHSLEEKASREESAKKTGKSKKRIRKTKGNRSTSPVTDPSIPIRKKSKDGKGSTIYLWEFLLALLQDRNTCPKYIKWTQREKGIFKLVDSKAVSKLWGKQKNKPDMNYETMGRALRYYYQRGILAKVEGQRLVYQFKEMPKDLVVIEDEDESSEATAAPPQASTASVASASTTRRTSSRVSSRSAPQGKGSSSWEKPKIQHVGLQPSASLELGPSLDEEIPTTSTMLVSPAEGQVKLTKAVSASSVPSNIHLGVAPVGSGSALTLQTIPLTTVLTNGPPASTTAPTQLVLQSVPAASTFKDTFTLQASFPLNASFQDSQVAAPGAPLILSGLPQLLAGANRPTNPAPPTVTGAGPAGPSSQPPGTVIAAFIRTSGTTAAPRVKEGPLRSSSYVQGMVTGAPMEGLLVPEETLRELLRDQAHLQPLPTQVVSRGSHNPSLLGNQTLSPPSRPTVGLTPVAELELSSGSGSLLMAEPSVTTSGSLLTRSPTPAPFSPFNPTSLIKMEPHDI
How it was run: as §1

ELF3 = target: T5, ELF3 (Homo sapiens, UniProt P78545 1-371)
T5 sequence: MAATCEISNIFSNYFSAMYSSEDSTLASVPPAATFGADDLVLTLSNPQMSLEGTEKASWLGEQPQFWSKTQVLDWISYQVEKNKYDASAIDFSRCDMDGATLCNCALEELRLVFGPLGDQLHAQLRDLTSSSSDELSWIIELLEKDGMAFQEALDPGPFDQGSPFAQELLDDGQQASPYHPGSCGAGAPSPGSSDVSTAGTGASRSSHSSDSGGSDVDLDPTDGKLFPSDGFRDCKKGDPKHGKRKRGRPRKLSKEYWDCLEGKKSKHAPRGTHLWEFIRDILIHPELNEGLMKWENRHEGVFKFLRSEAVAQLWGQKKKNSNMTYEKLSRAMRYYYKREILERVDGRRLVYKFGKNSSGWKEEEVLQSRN
How it was run: as §1

ETV1 = ETV1 (Homo sapiens, UniProt P50549 1-477)
Chain of ETV1 (P50549 whole entry): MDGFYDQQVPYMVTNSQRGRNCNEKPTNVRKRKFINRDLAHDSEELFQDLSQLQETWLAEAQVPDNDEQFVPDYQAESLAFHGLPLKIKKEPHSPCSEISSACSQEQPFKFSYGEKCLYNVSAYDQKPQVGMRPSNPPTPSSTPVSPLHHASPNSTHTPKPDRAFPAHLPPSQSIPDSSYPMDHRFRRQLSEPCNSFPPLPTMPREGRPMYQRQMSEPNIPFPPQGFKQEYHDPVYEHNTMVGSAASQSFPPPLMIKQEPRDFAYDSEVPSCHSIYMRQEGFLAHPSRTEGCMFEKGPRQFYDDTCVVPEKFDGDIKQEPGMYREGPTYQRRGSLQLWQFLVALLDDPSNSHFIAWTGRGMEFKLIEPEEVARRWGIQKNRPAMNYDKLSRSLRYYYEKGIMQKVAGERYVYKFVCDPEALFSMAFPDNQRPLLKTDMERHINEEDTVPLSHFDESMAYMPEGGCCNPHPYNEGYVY
How it was run: as §1

ERF = target: T6, ERF (Homo sapiens, UniProt P50548 1-548)
T6 sequence: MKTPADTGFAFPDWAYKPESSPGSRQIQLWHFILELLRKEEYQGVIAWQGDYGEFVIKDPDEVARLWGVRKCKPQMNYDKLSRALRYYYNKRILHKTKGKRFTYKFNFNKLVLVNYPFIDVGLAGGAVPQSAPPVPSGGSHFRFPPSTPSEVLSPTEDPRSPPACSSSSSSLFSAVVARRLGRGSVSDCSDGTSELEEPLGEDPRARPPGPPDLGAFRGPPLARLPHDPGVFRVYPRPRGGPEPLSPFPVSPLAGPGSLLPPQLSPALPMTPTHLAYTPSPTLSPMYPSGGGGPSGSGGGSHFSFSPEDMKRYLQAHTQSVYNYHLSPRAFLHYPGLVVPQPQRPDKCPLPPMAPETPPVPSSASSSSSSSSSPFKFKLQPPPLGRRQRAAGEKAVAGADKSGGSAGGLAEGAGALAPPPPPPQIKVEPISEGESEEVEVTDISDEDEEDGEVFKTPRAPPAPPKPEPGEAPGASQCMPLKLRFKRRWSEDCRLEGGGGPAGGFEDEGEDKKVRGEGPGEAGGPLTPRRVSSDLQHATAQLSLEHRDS
How it was run: as §1

ETV3L = target: T7, ETV3L (Homo sapiens, UniProt Q6ZN32 1-361)
T7 sequence: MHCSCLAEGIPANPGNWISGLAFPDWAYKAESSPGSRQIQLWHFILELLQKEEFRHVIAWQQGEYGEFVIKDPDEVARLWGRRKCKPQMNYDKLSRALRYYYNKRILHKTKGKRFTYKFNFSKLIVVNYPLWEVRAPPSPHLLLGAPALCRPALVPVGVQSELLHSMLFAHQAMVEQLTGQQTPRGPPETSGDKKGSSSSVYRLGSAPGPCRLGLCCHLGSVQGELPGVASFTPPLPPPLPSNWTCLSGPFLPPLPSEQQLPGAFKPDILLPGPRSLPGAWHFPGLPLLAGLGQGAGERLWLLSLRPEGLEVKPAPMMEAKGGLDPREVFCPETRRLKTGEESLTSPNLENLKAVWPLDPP
How it was run: as §1

EHF = target: T8, EHF (Homo sapiens, UniProt Q9NZC4 1-300)
T8 sequence: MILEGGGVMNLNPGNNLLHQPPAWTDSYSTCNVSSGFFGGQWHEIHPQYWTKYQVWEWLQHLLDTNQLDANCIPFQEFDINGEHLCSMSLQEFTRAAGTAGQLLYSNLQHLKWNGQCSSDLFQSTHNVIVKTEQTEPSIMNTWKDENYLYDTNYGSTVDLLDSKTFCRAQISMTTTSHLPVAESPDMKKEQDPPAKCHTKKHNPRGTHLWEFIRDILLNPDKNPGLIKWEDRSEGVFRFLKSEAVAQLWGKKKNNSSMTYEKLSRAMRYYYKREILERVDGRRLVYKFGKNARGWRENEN
How it was run: as §1

ELK4 = target: T9, ELK4 (Homo sapiens, UniProt P28324-2 1-405)
T9 sequence: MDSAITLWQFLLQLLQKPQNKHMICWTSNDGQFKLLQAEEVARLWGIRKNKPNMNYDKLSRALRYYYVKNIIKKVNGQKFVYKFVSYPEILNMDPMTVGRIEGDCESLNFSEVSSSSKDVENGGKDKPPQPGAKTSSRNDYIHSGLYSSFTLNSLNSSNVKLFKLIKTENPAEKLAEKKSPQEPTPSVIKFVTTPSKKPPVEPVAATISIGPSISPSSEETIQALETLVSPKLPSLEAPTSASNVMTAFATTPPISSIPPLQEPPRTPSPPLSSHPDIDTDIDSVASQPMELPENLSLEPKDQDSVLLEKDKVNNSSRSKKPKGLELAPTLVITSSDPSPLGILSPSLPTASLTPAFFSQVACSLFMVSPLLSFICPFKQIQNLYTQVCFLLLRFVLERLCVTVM
How it was run: as §1

ETV2 = target: T10, ETV2 (Homo sapiens, UniProt O00321 1-342)
T10 sequence: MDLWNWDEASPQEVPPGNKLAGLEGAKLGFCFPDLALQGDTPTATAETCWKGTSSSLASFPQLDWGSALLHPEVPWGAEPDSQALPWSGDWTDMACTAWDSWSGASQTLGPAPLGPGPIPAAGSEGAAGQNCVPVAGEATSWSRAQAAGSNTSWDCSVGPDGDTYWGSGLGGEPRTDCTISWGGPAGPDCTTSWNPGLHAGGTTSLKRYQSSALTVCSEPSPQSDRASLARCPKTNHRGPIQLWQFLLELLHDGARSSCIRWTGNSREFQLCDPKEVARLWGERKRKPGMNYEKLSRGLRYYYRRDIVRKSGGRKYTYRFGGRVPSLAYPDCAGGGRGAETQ
How it was run: as §1

ETV7 = target: T11, ETV7 (Homo sapiens, UniProt Q9Y603 1-341)
T11 sequence: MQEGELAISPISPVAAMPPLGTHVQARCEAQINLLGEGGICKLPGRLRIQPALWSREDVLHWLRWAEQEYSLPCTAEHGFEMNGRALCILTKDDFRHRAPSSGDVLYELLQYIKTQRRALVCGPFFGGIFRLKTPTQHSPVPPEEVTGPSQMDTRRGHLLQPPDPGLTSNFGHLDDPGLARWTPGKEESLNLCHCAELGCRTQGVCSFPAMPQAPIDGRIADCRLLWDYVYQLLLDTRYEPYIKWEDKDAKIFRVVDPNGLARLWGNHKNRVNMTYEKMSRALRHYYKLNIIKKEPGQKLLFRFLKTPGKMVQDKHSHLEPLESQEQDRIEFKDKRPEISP
How it was run: as §1

ETV3 = target: T12, ETV3 (Homo sapiens, UniProt P41162-2 1-143)
T12 sequence: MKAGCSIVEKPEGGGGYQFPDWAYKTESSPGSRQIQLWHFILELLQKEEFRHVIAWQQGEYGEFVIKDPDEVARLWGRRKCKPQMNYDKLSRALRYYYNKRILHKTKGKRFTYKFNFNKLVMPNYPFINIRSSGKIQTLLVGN
How it was run: as §1

## CATCAA
ELK1
  binding signal: 1.01 fold enrichment (6-mer frequency, TF over GST control)
GABPA
  binding signal: 1.03 fold enrichment (6-mer frequency, TF over GST control)
ELF1
  binding signal: 1.03 fold enrichment (6-mer frequency, TF over GST control)
ELK3
  binding signal: 1.07 fold enrichment (6-mer frequency, TF over GST control)
FEV
  binding signal: 1 fold enrichment (6-mer frequency, TF over GST control)
ELF4
  binding signal: 1.05 fold enrichment (6-mer frequency, TF over GST control)
ELF3
  binding signal: 1.03 fold enrichment (6-mer frequency, TF over GST control)
ETV1
  binding signal: 1.01 fold enrichment (6-mer frequency, TF over GST control)
ERF
  binding signal: 1.02 fold enrichment (6-mer frequency, TF over GST control)
ETV3L
  binding signal: 1.08 fold enrichment (6-mer frequency, TF over GST control)

## AACAGA
EHF
  binding signal: 1.06 fold enrichment (6-mer frequency, TF over GST control)
ELF4
  binding signal: 1.02 fold enrichment (6-mer frequency, TF over GST control)
ELK4
  binding signal: 1.1 fold enrichment (6-mer frequency, TF over GST control)
ETV2
  binding signal: 1.01 fold enrichment (6-mer frequency, TF over GST control)
ETV7
  binding signal: 1.02 fold enrichment (6-mer frequency, TF over GST control)
ETV3
  binding signal: 1.01 fold enrichment (6-mer frequency, TF over GST control)

## GTTGAA
ELK4
  binding signal: 1.01 fold enrichment (6-mer frequency, TF over GST control)
